Results taken from ChEMBL document CHEMBL4808148, “HDAC6 screening dataset using tau-based substrate in an enzymatic assay yields selective inhibitors and activators” (2021).
Hit rate of the full screen: of about 5,600 compounds, about 390 (7%) showed an effect of 50% or more. This is one part of a sample in which strong results are shown more often than they occur.

Molecular target: T1, Protein deacetylase HDAC6 (Homo sapiens) (UniProt Q9UBN7)
T1 sequence (whole entry): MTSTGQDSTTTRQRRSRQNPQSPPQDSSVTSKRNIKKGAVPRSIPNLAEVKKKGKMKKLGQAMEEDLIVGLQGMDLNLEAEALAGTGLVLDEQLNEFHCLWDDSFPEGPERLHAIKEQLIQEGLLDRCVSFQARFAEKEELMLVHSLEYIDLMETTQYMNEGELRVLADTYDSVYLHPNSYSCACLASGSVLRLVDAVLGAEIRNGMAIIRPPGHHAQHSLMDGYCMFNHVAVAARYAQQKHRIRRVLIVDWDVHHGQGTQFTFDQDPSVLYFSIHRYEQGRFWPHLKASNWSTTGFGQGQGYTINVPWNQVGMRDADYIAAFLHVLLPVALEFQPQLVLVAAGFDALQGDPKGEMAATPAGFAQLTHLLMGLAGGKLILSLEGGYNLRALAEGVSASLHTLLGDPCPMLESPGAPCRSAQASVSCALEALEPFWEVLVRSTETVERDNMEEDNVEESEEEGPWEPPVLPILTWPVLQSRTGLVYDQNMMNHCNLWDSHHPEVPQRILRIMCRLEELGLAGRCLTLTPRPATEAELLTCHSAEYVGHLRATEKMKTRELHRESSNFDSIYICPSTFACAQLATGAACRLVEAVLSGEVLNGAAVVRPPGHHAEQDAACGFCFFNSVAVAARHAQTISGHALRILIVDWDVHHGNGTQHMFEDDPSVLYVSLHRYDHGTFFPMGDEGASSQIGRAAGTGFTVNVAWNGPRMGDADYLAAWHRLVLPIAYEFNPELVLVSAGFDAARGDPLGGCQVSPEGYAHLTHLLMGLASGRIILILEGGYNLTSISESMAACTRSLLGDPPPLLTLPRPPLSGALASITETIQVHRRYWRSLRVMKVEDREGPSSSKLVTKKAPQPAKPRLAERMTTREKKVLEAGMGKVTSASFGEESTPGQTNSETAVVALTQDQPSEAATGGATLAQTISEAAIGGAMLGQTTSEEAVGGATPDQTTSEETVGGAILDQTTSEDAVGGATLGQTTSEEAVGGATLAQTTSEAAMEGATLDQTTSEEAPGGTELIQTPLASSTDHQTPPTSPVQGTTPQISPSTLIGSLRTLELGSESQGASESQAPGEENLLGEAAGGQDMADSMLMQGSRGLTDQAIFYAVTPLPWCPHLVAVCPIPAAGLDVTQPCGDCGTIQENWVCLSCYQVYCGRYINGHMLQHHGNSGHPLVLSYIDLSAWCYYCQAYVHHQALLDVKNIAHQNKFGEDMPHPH
Settings: at 10 µM

For `Oc1ccc(C(O)CNCCCCCCNCC(O)c2ccc(O)c(O)c2)cc1O` (stereo unspecified), which inhibition is on record?
The inhibition was -3.51%.

How did the inhibition turn out when `Fc1ccc(-c2c3cccc(C(F)(F)F)c3nn2Cc2ccc(F)cc2Cl)cc1` was run?
Its inhibition is 2.87%.

`O=C(O)c1c2ccccc2cc2ccccc12` was tested. Which inhibition did it give?
Its inhibition is 22.9%.

For `CC(O)CCCCn1c(=O)c2c(ncn2C)n(C)c1=O` (stereo unspecified), which inhibition is on record?
Its inhibition is 14.8%.

For `COc1cccc(-c2cc(=O)c3ccccc3o2)c1N`, which inhibition is on record?
Its inhibition is 97.4%.

For `c1coc(-c2nnc3sc(C4CCCCC4)nn23)c1`, which inhibition is on record?
Its inhibition is -6.78%.

`C[C@@H]1CC(=O)c2c(ccc3c2C(=O)c2cccc(O)c2C3=O)C1` was tested. Which inhibition did it give?
Its inhibition is 113%.

`Cc1ccc2c(=O)c3ccccc3n(CCCN)c2c1C` was tested. Which inhibition did it give?
The inhibition was 6.54%.

How did the inhibition turn out when `CC(=O)c1ccc2c(c1)N(CCCN1CCC(CCO)CC1)c1ccccc1S2` was run?
The inhibition was 76.9%.

With `O=c1[nH]cnc2c1cnn2[C@@H]1O[C@H](CO)[C@@H](O)[C@H]1O` as the molecule, how does the inhibition read?
The inhibition was 20.8%.

`Nc1cc(Cl)c(N=C2NCCN2)c(Cl)c1` was tested. Which inhibition did it give?
The inhibition was 15.3%.

For `Cc1cc(N2CCCCC2)nc2ccccc12`, which inhibition is on record?
Its inhibition is 12.2%.

Which inhibition does the source give for `NC(=O)OC[C@@H]1[C@H](NC(=O)/C(=N\OCC(=O)O)c2csc(N)n2)C(=O)N1S(=O)(=O)O` here?
Its inhibition is 1.5%.

`COc1cc(N)c(Cl)cc1C(=O)OCCN1CCCCC1` was tested. Which inhibition did it give?
Its inhibition is 6.86%.

How did the inhibition turn out when `Nc1nccc(/C=C/c2ccccc2)n1` was run?
The inhibition was 99.6%.

`CCCCOC(=O)c1ccc(N)cc1` was tested. Which inhibition did it give?
Its inhibition is 44.5%.

How did the inhibition turn out when `O=C1c2ccccc2-c2n[nH]c3cccc1c23` was run?
Its inhibition is 88.8%.

Which inhibition does the source give for `N[C@@H](Cc1cc(-c2ccc(Cl)cc2Cl)cc(CP(=O)(O)O)c1O)C(=O)O` here?
Its inhibition is 4.67%.

For `Cc1nc(C)c(C)nc1C`, which inhibition is on record?
The inhibition was -3.53%.

How did the inhibition turn out when `CN1CCC(Nc2ncc3ncnc(Nc4ccc(F)c(Cl)c4)c3n2)CC1` was run?
Its inhibition is 20.6%.

Which inhibition does the source give for `CCCCCCCCCCCCCCCCCCCCCC(=O)O` here?
Its inhibition is -9.27%.

For `COc1cc2c(cc1OC)CN(CCc1ccc(NC(=O)c3cccc4c(=O)c5cccc(OC)c5[nH]c34)cc1)CC2`, which inhibition is on record?
Its inhibition is 59.7%.

Which inhibition does the source give for `O=C(Nc1cc2cc[nH]c2cn1)c1ccccc1` here?
Its inhibition is 105%.

With `COC(=O)c1csc(C(=O)c2c[nH]c3ccccc23)n1` as the molecule, how does the inhibition read?
The inhibition was 47.6%.

How did the inhibition turn out when `Cn1c(=O)c2c(ncn2CCOC(=O)C(C)(C)Oc2ccc(Cl)cc2)n(C)c1=O` was run?
Its inhibition is 23.6%.

Which inhibition does the source give for `N[C@@H](C(=O)O)c1ccc(O)c(C(=O)O)c1` here?
The inhibition was 1.46%.

With `COC(=O)Nc1nc2cc(C(=O)c3ccc(F)cc3)ccc2[nH]1` as the molecule, how does the inhibition read?
The inhibition was 1.02%.

For `CCOC(=O)c1ncc2[nH]c3cccc(OC(C)C)c3c2c1C`, which inhibition is on record?
The inhibition was -0.9%.

For `CCOc1ccccc1C(N)=O`, which inhibition is on record?
The inhibition was 18.7%.

Which inhibition does the source give for `O=C(Oc1ccccc1C(=O)O)c1ccccc1O` here?
The inhibition was 43.2%.

For `Cc1n[nH]c(C)c1Cc1sc2c(c1C(=O)N1C[C@H](O)CO1)c(=O)n(C)c(=O)n2CC(C)C`, which inhibition is on record?
The inhibition was 39.2%.
